Laboratory results: the supplement of paper PMC6555819

system: VDR:RXRa (NR concentration 270 nM, RXRa partner concentration 90 nM); assay: PBM binding z-score (relative to random genomic background probes); higher = stronger binding; sequences stand for … in GC…GCGATTGACAGCGTAGAATGAAGG
Procedure: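 Protein-binding microarray (Agilent 4x180K custom design, double-stranded 60-nt probes: 5' GC cap, 34-nt variable region, 24-nt constant primer region; full probe sequence given). Purified or IVT nuclear receptor:RXRα heterodimers (3:1 NR:RXRα, mostly 270:90 nM) or homodimers were incubated for 1 h in PBS with 2% milk and no ligand, then detected with Alexa488 antibodies. Fluorescence from o1-orientation probes (~5 replicates averaged) was converted to z-scores against 500 random hg19 background probes. Variable regions are seed direct-repeat (DR0–DR5) sites, all their single-nucleotide variants and half-site ablations.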

Sequence | PBM binding z-score
CGTCCAAGGTCATAGGAGGTCAGTGGAGACAGAT | 6.87
TAGCCTATGTCATTCAGGGGCCAGTATAGAAAGC | -0.286
CCTAGCAGGCCATGGTCACTCAAGCATTTCGCTT | -0.485
CCTCGTAGGACAGAAGGTCAGAGCTGTCCGCTTT | 1.13
GCTGCTAGGTCAGGTCGGTCAGCTAACGGGTACG | 1.09
TCAGACAAGTGAAGGTAACTCAGGTACGCAGTCG | 0.46
TCATATAGGTATAAGGTGAAAGTCGGTGTGGTAA | 1.06
CATACAGGGTCAGCTCGGCCAGAGTAGGGACGGC | 3.32
ATCGAAAGTTCGACGAGGTGAGTATACACCGTTT | 2.81
ATCTCTAGGCAAAGATAGTTCAGTGAATGCAAAT | -0.11
AATCAAAGTTCACTAGGTAACGTAAGATTCAGCT | 3.91
ATATGTAGGGTAAGGGTCATTCAGGTTGGTTCGC | 5.59
ATCTCTAGGTAACCAAGTTTAGTGAATGCCGAAC | 1.55
GCATATAGGGAATACAAGGTGAAAGTCCGATTGT | 0.0593
CGAACCAGGTCATTGACAGGACAGTGAATAGTAA | 2.85
CGTCCAAGGTCAGCAGCTCAGTGAAAGCGACGTG | 2.09
GCGACTGGGGCATCGGCAGGTTACCATAACTTAA | -0.199
TCTCGGAGGACAAGAAGGTCAGAGCTTTCCAGAG | 1.8
TGTCAAAGTCCAAAGGTAACGTAAGTATCCACAC | 0.386
CAAACTAGGTCAAGAGGTGAAAGTCCGCTTCCCG | 2.93

Sequence | PBM binding z-score
AGAACGAGGGCACACTGAGTTGATAGCAGAGTAG | 2.15
TCTGCTAGGTCAGTTGGTCTGCTAACGAGCTGCC | 0.0911
CAGCCTAGGTCAGGGCCAGTGTAGGAGGAACGTT | 0.257
CCGAGTAGGTTTTGGGGCATTCAGGCAACGGTGA | -0.239
TCTAGATGGTCAAAGGTCACACACTCGAAATGCG | 5.33
ACCAGTTGGTCAGCTGAGGTCACACACAATTCGG | 4.45
CCTCGGAGGACAGGAGGTCAGAGCTGTCCGCTTT | 1.47
TCTCGGAGGATACGAAAGGTCAGAGCTCGACATC | 2.6
AATACAGGGTCATCGTAGGCCAGAATACGCACAG | 5.15
ATAGAAAGGTCGACGAGGTGAGTATACACCGTTT | 5.01
AGAAGGAGGGCAATGAGTTGATAGCACGGGTGGC | 4.93
ATCTCTAGGTAACGATAGTTCAGTGAATGCAAAT | 0.643
ATCTCTAGGTAAAGATCAGTGAAAGATCGATAGA | -0.0816
TATACAGGGTGAAAGGCCAGAGTACGAATGTCGA | 0.682
TTACCATGGTGAAAGGTCGTTGATGCACGCCTTG | 2.11
CCTGATAGGTCAATGGTCAGCTAAAGCAGCTCGC | 1.99
AGAATGAGGTTAAGATCAGCGAAACAGAATACAT | 0.872
TATACAGGGTCAAAGCCCAGAGTACGAATGTCGA | 4.41
TCATATAGGTAAATGCTAGGGGAAAGTCCGATCT | 0.846
TCTATGAGTTGATTAGGGCAACCGAAACAGCGGA | 0.54
